# Measured values: PubChem BioAssay (NCATS)
# Inconclusive results are not listed. Entries that show only a call come without a potency. Calls of active or inactive are those of the source. Unless noted, calls come from the whole dose curve; as a rule, active = well fitted curve in the direction sought with a large enough effect; inconclusive = small, poorly fitted or top-dose-only effect, or another doubt; inactive = no such curve, though single readings can be large; an effect the other way counts as inactive or inconclusive.
# How the values were obtained:
# [1] = target: Cytochrome P450 3A4 (Homo sapiens) (UniProt P08684); assay: qHTS Assay for Inhibitors and Substrates of Cytochrome P450 3A4 (AID 884); note: nearly all actives have a fitted effect of over 50% in size
# In short: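 Luminescent readout of luciferin produced by CYP3A4 (20 nM) dealkylation of Luciferin-PPXE, 25 uM (its KM). NADPH-driven reaction ran 60 min at RT after 10 min compound preincubation; data scaled to 57 uM ketoconazole as 100% inhibition.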
# [2] = Confirmation and Secondary Assay for Modulators of Hemoglobin Beta Chain Splicing at IVS2 654 locus (AID 910);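 note: HeLa cells stably carrying EGFP split by mutant beta-globin IVS2-654 intron; per-well total GFP intensity by laser scanning cytometry after 2-day treatment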
# In short: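 Readout: per-well total peak green fluorescence (488 nm ex, 500–520 nm em) from objects 5–250 µm, reflecting correct splicing of an EGFP-654 reporter. Compounds were applied for 2 days at 37 °C to overnight-plated HeLa EGFP-654 cells; controls were DMSO and 500 nM IVS2-654 PNA.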
# [3] = Confirmation and Secondary Assay for Modulators of Hemoglobin Beta Chain Splicing at IVS2 705 locus (AID 930);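 note: HeLa cells stably expressing the EGFP-705 splicing reporter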
# In short: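 Restored EGFP fluorescence after 2-day compound exposure reports splicing correction in IVS2-705 EGFP reporter HeLa cells; positive control was 500 nM splice-blocking PNA oligo. Signal measured as well total peak GFP intensity (488 nm excitation).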
# [4] = qHTS Assay for Lipid Storage Modulators (AID 1519; calls by dose curve); details: Drosophila S3 cells, BODIPY lipid droplet/cell ratio, laser cytometry, cells loaded with oleic acid
# In short: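 Cells seeded at 5,000 per well were treated with compounds over a concentration series and loaded with oleic acid (400 uM, as added). Lipid droplet fluorescence (488 nm excitation, 500-530 nm channel) was read by laser-scanning cytometry and normalized to 20 uM Triacsin C.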
# [5] = target: ATP-dependent 6-phosphofructokinase (Trypanosoma brucei brucei) (UniProt O15648); assay: qHTS Assay to Find Inhibitors of T. brucei phosphofructokinase: hit validation (AID 492961);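 note: luminescence reports ADP formed as PFK phosphorylates fructose-6-phosphate with ATP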
# In short: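 Measures ADP output of PFK (1.25 nM) at 0.1 mM ATP, 0.5 mM F6P, pH 8.0 TEA buffer with 5 mM MgCl2. No-enzyme wells define full inhibition; uninhibited enzyme wells define zero.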
# [6] = target: Ubiquitin carboxyl-terminal hydrolase 1 (Homo sapiens) (UniProt O94782); assay: Inhibitors of USP1/UAF1: Pilot qHTS (AID 504865);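 note: rhodamine fluorescence freed from ubiquitin-rhodamine substrate followed over time; top concentration of the series differs between compounds; nearly all actives have a fitted effect of over 35% in size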
# In short: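 In 50mM HEPES pH 7.8 containing 0.5mM EDTA, 1mM TCEP, 0.1 mg/ml BSA and 0.01% Tween-20, 1nM USP1/UAF1 is exposed to compound for 15 min, then Ub-Rho (150nM final) is added and fluorescence is read over time.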
# [7] = target: Luciferin 4-monooxygenase (Photinus pyralis) (UniProt P08659); assay: Biochemical firefly luciferase enzyme assay for NPC (AID 624030);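 note: purified P. pyralis luciferase at 10 nM with luciferin and ATP substrate; nearly all actives have a fitted effect of over 70% in size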
# In short: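 Direct inhibition of firefly luciferase enzyme (10 nM final, 50 mM Tris Acetate) assessed by luminescence within 5 minutes. Percent activity scaled between DMSO and PTC124 positive control, with concentration-effect curves classified by fit quality and response.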
# [8] = S16 Schwann cell viability assay (CellTiter-Glo assay) (AID 624031);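 note: cellular ATP luminescence as a viability measure; nearly all actives have a fitted effect of over 70% in size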
# In short: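 CellTiter-Glo ATP luminescence counter-screen in untransfected S16 rat Schwann cells, 24h compound exposure at 37 degree Celsius after overnight seeding (500-750 cells/well); response scaled between cell-free wells and DMSO (0% activity), curves classed by r2 and magnitude.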
# [9] = S16 Schwann cell PMP22 intronic element firefly luciferase assay (AID 624032); note: nearly all actives have a fitted effect of over 30% in size
# In short: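 Luciferase reporter of PMP22 intronic-element expression in stably transfected S16 rat Schwann cells, read by ONE-Glo luminescence after 24 h compound exposure at 37 C. Activity scaled between DMSO (0%) and positive-control PTC124; concentration-effect curves quality-classified.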
# [10] = NCATS anti-infectives library activity on HEK293 viability as a counter-qHTS vs the C. elegans viability qHTS (AID 1745854);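 note: potency is the fitted concentration of half-maximal effect; HEK293 cells exposed to compounds for 24 hr before the viability read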
# In short: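 Counter-screen for cytotoxicity: HEK293, 24 hr, 37C, compounds up to 41.7 uM final (a dilution series, 1:5). Readout CellTiter-Glo luminescence, 10 min RT. Digitonin control, 83.3 uM final.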
# [11] = NCATS anti-infectives library activity on the primary C. elegans qHTS viability assay (AID 1745855; calls by dose curve; note: potency is the fitted concentration of half-maximal effect)
# In short: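 GFP read-out by 488 nm laser cytometry at day 0, 3 and 7, gated on object perimeter, area and peak intensity, scored viability of PE254-GFP-FLuc worms exposed to compound in S medium with bacterial capsules at 21 °C.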
# [12] = target: Glutathione peroxidase 1 (Homo sapiens) (UniProt P07203); assay: Primary qHTS Assay for Inhibitors of Recombinant Selenoprotein Glutathione Peroxidase 1 (GPX1) (AID 1845191); note: nearly all actives have a fitted effect of over 65% in size
# In short: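 NADPH consumption tracked by fluorescence at 340/450 nm between t=0 and t=15 min, room temperature. Final mix: 10 nM GPX1, 100 nM glutathione reductase, 1 mM GSH, 0.5 mM NADPH, 0.5 mM cumene hydroperoxide, 0.01% BSA; 30 min compound–enzyme preincubation.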
# [13] = target: Phospholipid hydroperoxide glutathione peroxidase GPX4 (Homo sapiens) (UniProt P36969); assay: Primary qHTS Assay for Inhibitors of Recombinant Selenoprotein Glutathione Peroxidase 4 (GPX4) (AID 1845192); note: nearly all actives have a fitted effect of over 65% in size
# In short: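 NADPH consumption followed by fluorescence at 340/450 nm, t=0 and after 15 min at room temperature. Reaction started with cumene hydroperoxide (0.5 mM final) after 30 min compound–GPX4 preincubation; final 200 nM GPX4, 100 nM GR, 1 mM GSH, 0.5 mM NADPH.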
# [14] = qHTS profiling for inhibitors of Plasmodium falciparum proliferation (AID 504749); note: nearly all actives have a fitted effect of over 60% in size; note: potency is the fitted concentration of half-maximal effect; details: P. falciparum in erythrocytes, SYBR Green DNA, 72 h, at 28.7 µM (top of the series)
# In short: (§1)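 SYBR Green fluorescence of parasite DNA, read after lysis and overnight dark incubation, measured growth over 72 h in erythrocyte culture at 0.3% parasitemia and 2.5% hematocrit. Data normalised to DMSO and 0.29 uM artemisinin, with plate-drift correction.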
# 7G8 = assay: as above; details: P. falciparum in erythrocytes, SYBR Green DNA, 72 h; series mostly up to 12.8 µM
# In short: as §1
# AA1029 = assay: as above; details: P. falciparum in erythrocytes, SYBR Green DNA, 72 h; series mostly up to 28.7 µM
# In short: as §1
# AS120 = assay: as above; details: P. falciparum in erythrocytes, SYBR Green DNA, 72 h; series mostly up to 28.7 µM
# In short: as §1
# ATS95 = assay: as above; details: P. falciparum in erythrocytes, SYBR Green DNA, 72 h; series mostly up to 28.7 µM
# In short: as §1
# C2A = assay: as above; details: P. falciparum in erythrocytes, SYBR Green DNA, 72 h; series mostly up to 28.7 µM
# In short: as §1
# CP185 = assay: as above; details: P. falciparum in erythrocytes, SYBR Green DNA, 72 h; series mostly up to 28.7 µM
# In short: as §1
# CP192 = assay: as above; details: P. falciparum in erythrocytes, SYBR Green DNA, 72 h; series mostly up to 28.7 µM
# In short: as §1
# CP201 = assay: as above; details: P. falciparum in erythrocytes, SYBR Green DNA, 72 h; series mostly up to 28.7 µM
# In short: as §1
# CP203 = assay: as above; details: P. falciparum in erythrocytes, SYBR Green DNA, 72 h; series mostly up to 28.7 µM
# In short: as §1
# CP211 = assay: as above; details: P. falciparum in erythrocytes, SYBR Green DNA, 72 h; series mostly up to 28.7 µM
# In short: as §1
# CP215 = assay: as above; details: P. falciparum in erythrocytes, SYBR Green DNA, 72 h; series mostly up to 28.7 µM
# In short: as §1
# CP217 = assay: as above; details: P. falciparum in erythrocytes, SYBR Green DNA, 72 h; series mostly up to 28.7 µM
# In short: as §1
# Chain of Luciferin 4-monooxygenase (Photinus pyralis) (P08659 whole entry, looked up): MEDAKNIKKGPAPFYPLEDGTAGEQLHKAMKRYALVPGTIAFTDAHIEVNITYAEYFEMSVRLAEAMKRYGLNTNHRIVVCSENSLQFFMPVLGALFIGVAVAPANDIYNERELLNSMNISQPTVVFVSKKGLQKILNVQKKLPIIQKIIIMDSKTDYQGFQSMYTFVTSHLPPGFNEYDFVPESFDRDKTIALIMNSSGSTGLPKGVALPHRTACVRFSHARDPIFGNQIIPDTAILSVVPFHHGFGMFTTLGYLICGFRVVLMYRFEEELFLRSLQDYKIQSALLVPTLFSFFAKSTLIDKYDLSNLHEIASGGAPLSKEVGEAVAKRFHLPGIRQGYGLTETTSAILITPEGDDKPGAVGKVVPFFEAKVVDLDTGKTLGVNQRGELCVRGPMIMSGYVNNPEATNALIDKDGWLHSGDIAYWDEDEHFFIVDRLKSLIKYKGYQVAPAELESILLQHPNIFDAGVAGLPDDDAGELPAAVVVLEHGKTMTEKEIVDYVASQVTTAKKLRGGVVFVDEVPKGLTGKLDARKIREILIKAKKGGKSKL
# Chain of Glutathione peroxidase 1 (Homo sapiens) (P07203 whole entry, looked up): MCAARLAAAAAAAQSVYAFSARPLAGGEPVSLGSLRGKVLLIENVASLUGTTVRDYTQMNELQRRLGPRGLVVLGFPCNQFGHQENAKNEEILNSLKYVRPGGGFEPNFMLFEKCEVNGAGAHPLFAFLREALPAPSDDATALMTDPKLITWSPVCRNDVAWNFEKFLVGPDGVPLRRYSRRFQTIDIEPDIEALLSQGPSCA
# Chain of Ubiquitin carboxyl-terminal hydrolase 1 (Homo sapiens) (O94782 whole entry, looked up): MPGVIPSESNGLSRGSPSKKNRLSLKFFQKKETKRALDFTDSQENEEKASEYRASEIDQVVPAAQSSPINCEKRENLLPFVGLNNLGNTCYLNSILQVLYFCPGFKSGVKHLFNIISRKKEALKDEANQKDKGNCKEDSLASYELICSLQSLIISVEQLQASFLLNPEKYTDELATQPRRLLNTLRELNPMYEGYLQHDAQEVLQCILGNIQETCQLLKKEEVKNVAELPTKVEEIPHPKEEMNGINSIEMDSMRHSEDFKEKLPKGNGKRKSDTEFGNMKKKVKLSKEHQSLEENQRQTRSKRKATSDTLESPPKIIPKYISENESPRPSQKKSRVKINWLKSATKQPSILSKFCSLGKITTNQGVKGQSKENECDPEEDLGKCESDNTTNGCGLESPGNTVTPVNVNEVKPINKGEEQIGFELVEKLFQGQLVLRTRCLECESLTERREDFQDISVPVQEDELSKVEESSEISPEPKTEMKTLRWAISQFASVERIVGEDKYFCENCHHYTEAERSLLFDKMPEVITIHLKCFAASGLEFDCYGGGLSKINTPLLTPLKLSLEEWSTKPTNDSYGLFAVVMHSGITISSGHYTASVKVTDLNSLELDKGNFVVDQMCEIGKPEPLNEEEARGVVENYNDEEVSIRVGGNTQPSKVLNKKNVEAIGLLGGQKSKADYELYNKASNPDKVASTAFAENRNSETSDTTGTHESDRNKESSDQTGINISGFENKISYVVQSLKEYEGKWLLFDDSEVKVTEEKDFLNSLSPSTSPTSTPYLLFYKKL
# Chain of ATP-dependent 6-phosphofructokinase (Trypanosoma brucei brucei) (O15648 whole entry, looked up): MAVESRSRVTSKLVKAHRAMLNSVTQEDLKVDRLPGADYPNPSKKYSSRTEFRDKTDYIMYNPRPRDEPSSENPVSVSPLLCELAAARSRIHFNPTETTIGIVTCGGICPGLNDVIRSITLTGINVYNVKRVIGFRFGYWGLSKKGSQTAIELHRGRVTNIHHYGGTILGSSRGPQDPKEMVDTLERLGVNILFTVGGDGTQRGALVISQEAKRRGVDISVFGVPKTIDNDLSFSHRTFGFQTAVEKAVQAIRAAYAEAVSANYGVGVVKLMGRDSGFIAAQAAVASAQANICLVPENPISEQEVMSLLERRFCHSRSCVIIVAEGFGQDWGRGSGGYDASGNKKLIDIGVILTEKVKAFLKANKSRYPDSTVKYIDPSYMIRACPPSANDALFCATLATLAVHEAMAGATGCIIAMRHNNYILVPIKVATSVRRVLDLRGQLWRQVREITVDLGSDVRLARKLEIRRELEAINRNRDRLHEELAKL
# Chain of Phospholipid hydroperoxide glutathione peroxidase GPX4 (Homo sapiens) (P36969 whole entry, looked up): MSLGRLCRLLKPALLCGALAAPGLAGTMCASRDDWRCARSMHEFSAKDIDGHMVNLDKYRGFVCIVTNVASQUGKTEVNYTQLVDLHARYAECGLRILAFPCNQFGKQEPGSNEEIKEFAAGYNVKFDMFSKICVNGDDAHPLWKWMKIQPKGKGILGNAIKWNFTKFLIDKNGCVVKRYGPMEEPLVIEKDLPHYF
# Chain of Cytochrome P450 3A4 (Homo sapiens) (P08684 whole entry, looked up): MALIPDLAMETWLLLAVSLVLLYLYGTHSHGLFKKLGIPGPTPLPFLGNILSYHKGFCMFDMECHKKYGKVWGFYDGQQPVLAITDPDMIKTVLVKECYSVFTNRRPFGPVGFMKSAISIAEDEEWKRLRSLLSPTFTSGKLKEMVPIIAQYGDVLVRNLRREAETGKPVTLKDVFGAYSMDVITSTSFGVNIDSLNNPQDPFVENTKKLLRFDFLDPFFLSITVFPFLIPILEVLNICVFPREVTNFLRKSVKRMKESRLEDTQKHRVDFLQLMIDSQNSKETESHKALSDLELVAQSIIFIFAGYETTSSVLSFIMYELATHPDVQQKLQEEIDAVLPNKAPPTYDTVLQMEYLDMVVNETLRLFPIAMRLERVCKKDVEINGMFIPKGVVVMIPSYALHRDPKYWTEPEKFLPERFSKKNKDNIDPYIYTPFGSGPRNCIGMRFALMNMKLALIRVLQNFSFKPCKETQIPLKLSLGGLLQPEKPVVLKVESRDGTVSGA
structure (smiles),measurement,setting,value
CC(=O)OC1C[C@H](O[C@@H]2C(O)C[C@H](O[C@@H]3C(O)C[C@@H](OC4CC[C@]5(C)C(CCC6C5CC(O)[C@@]5(C)C(C7=CC(=O)OC7)CC[C@@]65O)C4)OC3C)OC2C)O[C@H](C)[C@H]1O[C@H]1OC(CO)C(O)C(O)C1O (some centres undefined),Potency,[1],inactive
same,Potency,[2],inactive
same,Potency,[3],inactive
same,"activity change, negative = inhibition",[4]; at 57.5 µM (top of the series),1.49% (inactive)
same,max response,[4]; measured here: cell count channel max response,20.6%
same,max response,[4]; measured here: lipid channel max response,24.4%
same,Potency,[5],inactive
same,Potency,[6],inactive
same,Potency,[7],inactive
same,Potency,[8],inactive
same,Potency,[9],inactive
same,Potency,[10],0.199 µM (active)
same,Potency,[11],8.16 µM (active)
same,Potency,[12],inactive
same,Potency,[13],inactive
same,"activity, negative = inhibition",[14]; parasite line A,-17.9% (inactive)
same,"activity, negative = inhibition",[14]; parasite line B,17.8% (inactive)
same,Potency,7G8,8.91 µM (active)
same,Potency,AA1029,inactive
same,Potency,AS120,inactive
same,Potency,ATS95,inactive
same,Potency,C2A,inactive
same,Potency,CP185,inactive
same,Potency,CP192,inactive
same,Potency,CP201,inactive
same,Potency,CP203,inactive
same,Potency,CP211,inactive
same,Potency,CP215,inactive
same,Potency,CP217,inactive
